Source: PubChem BioAssay (NCATS)
Results filed as inconclusive are left out. Unmarked numbers belong to inactive results. The source made the active and inactive calls. Calls come from the whole dose curve; as a rule, active = well fitted inhibition curve with a large enough effect; inconclusive = small, poorly fitted or top-dose-only effect; inactive = flat fitted curve, though single readings scatter.

molecular target: Luciferin 4-monooxygenase (Photinus pyralis) (UniProt P08659); experiment: Biochemical firefly luciferase enzyme assay for NPC (AID 624030);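 note: purified P. pyralis luciferase at 10 nM with luciferin and ATP substrate; 0% = DMSO and -100% = full luciferase inhibition by PTC124 control; nearly all actives have a fitted effect of over 70% in size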; details: purified P. pyralis luciferase, luminescence, 5 min; series mostly up to 58.6 µM; activity change, negative = inhibition: at the top concentration
Summary of the method: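 Direct inhibition of firefly luciferase enzyme (10 nM final, 50 mM Tris Acetate) assessed by luminescence within 5 minutes. Percent activity scaled between DMSO and PTC124 positive control, with concentration-effect curves classified by fit quality and response.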

Sequence of Luciferin 4-monooxygenase (Photinus pyralis) (P08659 whole entry, looked up): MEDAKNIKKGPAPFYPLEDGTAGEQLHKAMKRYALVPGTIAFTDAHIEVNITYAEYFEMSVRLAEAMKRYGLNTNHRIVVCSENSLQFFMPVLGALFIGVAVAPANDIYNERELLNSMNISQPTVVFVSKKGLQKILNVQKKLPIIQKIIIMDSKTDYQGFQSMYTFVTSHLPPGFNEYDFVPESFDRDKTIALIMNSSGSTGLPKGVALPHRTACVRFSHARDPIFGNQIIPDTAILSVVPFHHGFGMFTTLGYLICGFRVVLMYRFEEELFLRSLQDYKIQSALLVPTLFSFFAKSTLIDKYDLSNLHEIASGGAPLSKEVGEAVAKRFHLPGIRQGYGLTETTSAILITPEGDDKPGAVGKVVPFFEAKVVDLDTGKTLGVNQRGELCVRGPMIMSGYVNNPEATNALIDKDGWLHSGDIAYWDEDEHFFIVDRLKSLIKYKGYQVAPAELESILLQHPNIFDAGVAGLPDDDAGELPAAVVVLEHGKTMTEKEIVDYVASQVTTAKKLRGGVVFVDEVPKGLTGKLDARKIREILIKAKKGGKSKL

Row | SMILES | activity change, negative = inhibition [%] | Potency
1 | O=C(O)Cc1ccc(OCCNC[C@H](O)c2ccccc2)cc1 | 1.32 | 
2 | C1N2CN3CN1CN(C2)C3 | 3.4 | 
3 | NCC(=O)O | -3.01 | 
4 | C=CC[N+]1([C@H]2C[C@H]3[C@@H]4CC[C@H]5C[C@H](OC(C)=O)[C@@H](N6CCCCC6)C[C@]5(C)[C@H]4CC[C@]3(C)[C@H]2OC(=O)CC)CCCCC1 | 0.688 | 
5 | COc1ccccc1OCC1CNC(=O)O1 (configuration not stated) | 0.773 | 
6 | CC(=O)Nc1c(I)c(NC(C)=O)c(I)c(C(=O)O)c1I | -0.419 | 
7 | O=C1NCCN1CCN1CCC(c2cn(-c3ccc(F)cc3)c3ccc(Cl)cc23)CC1 |  | inactive
8 | CCCN(CCC)C(=O)C(CCC(=O)OCCCN1CCN(CCOC(=O)Cc2c(C)n(C(=O)c3ccc(Cl)cc3)c3ccc(OC)cc23)CC1)NC(=O)c1ccccc1 (configuration not stated) | -3.46 | 
9 | OC1(c2ccc(Cl)c(C(F)(F)F)c2)CCN(CCCC(c2ccc(F)cc2)c2ccc(F)cc2)CC1 | 4.75 | 
10 | Cc1cccc(C)c1NC(=O)c1cc(S(N)(=O)=O)c(Cl)cc1O | -12.5 | 
11 | O=C(CCC1CCN(Cc2ccccc2)CC1)c1ccc2c(c1)NCCCC2 | 1.25 | 
12 | CN(C)CCOC1=Cc2ccccc2Sc2ccc(Cl)cc21 | 7.01 | 
13 | COc1cc(C(=O)NC2CCCNC2)cc(OC)c1OC (configuration not stated) | -9.33 | 
14 | C=CCOc1cc(Cl)ccc1C(=O)NCCN(CC)CC | 0.128 | 
15 | CCCCNc1ccc(C(=O)OCCN(CC)CC)cc1 | 0.207 | 
16 | O=C(CCCCC(=O)Nc1c(I)cc(I)c(C(=O)O)c1I)Nc1c(I)cc(I)c(C(=O)O)c1I | -12.9 | 
17 | CCOC(=O)c1ccc(NC(=O)CN2CCCCC2)cc1 | -14 | 
